Measurements reported in PubChem BioAssay AID639 (Emory University Molecular Libraries Screening Center, 2007).
The whole screen tested about 86,000 compounds, of which about 1,200 (1.4%) were called active. Cut-off read from the data, not from the text of the source: active = activity above about 200%; inactive = the rest. This excerpt belongs to a sample that is enriched for actives.

Biological target: Estrogen receptor (Homo sapiens) (UniProt P03372)
Assay: ERα coactivator recruitment potentiators – biochemical, TR-FRET, ERα LBD, low estradiol, primary screen (AID 639);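 note: binding measured in presence of low estradiol as agonist stimulus; 0% = peptide alone without receptor and 100% = receptor with peptide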
Details: TR-FRET ERalpha-LBD/SRC-Cy5 coactivator binding, 2 h; at 25.6 µM; hits give high values; 100 = basal binding, no effect

Sequence of Estrogen receptor (Homo sapiens) (P03372 whole entry, looked up, the tested form may be a part): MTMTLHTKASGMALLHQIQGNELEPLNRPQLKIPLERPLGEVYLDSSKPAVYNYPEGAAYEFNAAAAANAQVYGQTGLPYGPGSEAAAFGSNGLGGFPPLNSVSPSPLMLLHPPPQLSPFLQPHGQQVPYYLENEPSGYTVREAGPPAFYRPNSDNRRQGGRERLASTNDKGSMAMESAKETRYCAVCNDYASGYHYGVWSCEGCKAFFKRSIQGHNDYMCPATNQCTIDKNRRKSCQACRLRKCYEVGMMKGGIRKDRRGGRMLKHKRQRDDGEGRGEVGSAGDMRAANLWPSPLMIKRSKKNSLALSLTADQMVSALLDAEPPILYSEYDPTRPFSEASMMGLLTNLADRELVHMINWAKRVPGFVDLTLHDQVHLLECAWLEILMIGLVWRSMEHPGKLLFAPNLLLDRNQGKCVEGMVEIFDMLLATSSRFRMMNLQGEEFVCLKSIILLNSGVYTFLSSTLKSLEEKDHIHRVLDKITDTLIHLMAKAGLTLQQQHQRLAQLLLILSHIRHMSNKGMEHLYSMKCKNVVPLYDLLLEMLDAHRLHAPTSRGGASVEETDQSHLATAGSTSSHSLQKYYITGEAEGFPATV

Row | SMILES | coactivator binding (% of control)
1 | O=C(NCc1ccccc1)C1CCCN(S(=O)(=O)c2cccs2)C1 (configuration not stated) | 91.1% (inactive)
2 | O=C(Nc1ccc(Br)cc1)c1cccc(NC(=O)C2C3CC4OC(=O)C2C4C3)c1 (configuration not stated) | 115% (inactive)
3 | CCOC(=O)C1=C(c2ccccc2)O/C(=C(/C(=O)OC)C(F)(F)F)S1 | 360% [fluorescence artefact?] (active)
4 | N=c1c2c3c(sc2nc2n1CCCCC2)CCCC3 | 113% (inactive)
5 | COc1ccccc1N1CC(O)=C(c2nc3ccccc3s2)C1=N | 87.9% (inactive)
6 | Cc1cc(C)nc(N2CCN(c3ncnc4c3oc3ccccc34)CC2)n1 | 144% (inactive)
7 | Cc1cccc(-c2nc3c(c(SCC(=O)N4CCOCC4)n2)CCCC3)c1 | 94.4% (inactive)
8 | O=C(CSc1nc2cccnc2n1Cc1ccccc1)N1CCc2ccccc21 | 156% (inactive)
9 | CC(=O)c1ccc(-n2nnnc2SCC(=O)N2CCN(C(=O)c3ccco3)CC2)cc1 | 102% (inactive)
10 | Cc1cc(C)n(C(=O)CCNC(=O)c2ccccc2Cl)n1 | 100% (inactive)
11 | Cc1cc(=O)oc2cc(OCC3CC(c4ccccc4Cl)=NO3)ccc12 (configuration not stated) | 117% (inactive)
12 | CCOc1ccc2cc(C#N)c(SCC(=O)OC)nc2c1 | 260% [fluorescence artefact?] (active)
13 | O=C(c1ccc2c(c1)OCO2)N1CCN(C(=O)c2ccco2)CC1 | 103% (inactive)
14 | CC1(C)CC(=O)C=C(N2CCCC2)C1 | 101% (inactive)
15 | COc1ccc(C(=O)N2CC3(C)CC2CC(C)(C)C3)cc1OC (configuration not stated) | 118% (inactive)
16 | CCC(c1nnnn1C1CCCC1)N1CCN(C(=O)c2ccco2)CC1 (configuration not stated) | 240% [fluorescence artefact?] (active)
17 | O=c1[nH][nH]c(C(F)(F)F)c1C=NCc1ccccc1Cl | 109% (inactive)
18 | CCc1nnc(NC(=O)CCC(=O)NCc2ccccc2OC)s1 | 76.9% (inactive)
19 | Cc1cc(NC(=O)CSc2nc(C(C)C)nc3sc4c(c23)CCC(C)C4)no1 (configuration not stated) | 269% [fluorescence artefact?] (active)
20 | Cc1nc(NC(=O)CN(C)S(=O)(=O)c2ccc(Cl)cc2)sc1C | 105% (inactive)
21 | Cc1ccc(C2=CSC3=NS(=O)(=O)CCN23)cc1C | 100% (inactive)
22 | CCc1ccc(NC(=O)CSc2nnc(-c3cnccn3)n2Cc2ccco2)cc1 | 148% (inactive)
23 | O=C(O)CSc1nccn1-c1cccc(Cl)c1 | 100% (inactive)

Row | SMILES | coactivator binding (% of control)
24 | COc1ccc(-n2c(C)cc(C(=O)CSc3nnc(-c4cccs4)o3)c2C)cc1 | 201% (active)
25 | N#CC(=C1CCCC1)c1nc(-c2ccc(Cl)cc2)cs1 | 103% (inactive)
26 | CCN1C(=O)/C(=C\N2CCOCC2)SC1=S | 93% (inactive)
27 | COc1ccc(-c2nnc(SCC(=O)c3ccc4c(c3)OCCO4)o2)cc1 | 335% [fluorescence artefact?] (active)
28 | O=C(Nc1nc2cc3c(cc2s1)OCCO3)c1cccc(S(=O)(=O)N2CCOCC2)c1 | 122% (inactive)
29 | CC1CCc2c(sc3nc4n(c(=O)c23)CCS4)C1 (configuration not stated) | 96.2% (inactive)
30 | COC(=O)C(C(=O)Nc1cccc(C)n1)C1CCCCCC1 (configuration not stated) | 76.6% (inactive)
31 | CCSc1nnc(NC(=O)Cc2ccccc2OC)s1 | 246% [fluorescence artefact?] (active)
32 | COCCn1c(SCc2nnc(-c3ccc(OC)c(OC)c3)o2)nc2sc3c(c2c1=O)CCC3 | 94.4% (inactive)
33 | CCCC1(C(=O)OCC)NC(c2ccc(N(C)C)cc2)C2C(=O)N(c3ccc4c(c3)OCCO4)C(=O)C21 (configuration not stated) | 117% (inactive)
34 | COc1ccc(OC)c(C(=O)CSc2nnc(-c3cccs3)o2)c1 | 125% (inactive)
35 | CCOc1ccc(S(=O)(=O)NCC2CCCO2)cc1 (configuration not stated) | 97.5% (inactive)
36 | COc1ccc(CN(C(=O)CSc2nnc(-c3ccc(OC)c(OC)c3)o2)c2ccc(F)cc2)cc1 | 95.1% (inactive)
37 | CNC(=S)N1N=C(c2ccccc2)CC1c1ccc(Br)cc1 (configuration not stated) | 171% (inactive)
38 | CCOc1ccc(-n2c(N)c(C(=O)NCC3CCCO3)sc2=S)cc1 (configuration not stated) | 99.2% (inactive)
39 | COc1ccc(-c2nnc(SCC(=O)c3cccs3)o2)c(OC)c1 | 94.7% (inactive)
40 | CCOC(=O)CN(Cc1ccc(OC)c(OC)c1)S(=O)(=O)c1ccc(OC)cc1 | 114% (inactive)
41 | Cc1nc2c(-c3ccc(F)cc3)c(C)nn2c(C)c1CCC(=O)NCc1ccco1 | 96.1% (inactive)
42 | COCCNC(=O)Cn1cc(C(=O)c2cccs2)c2ccccc21 | 102% (inactive)
43 | O=c1[nH]c(SCc2ccccc2)nnc1-c1ccccc1 | 103% (inactive)
44 | CCN1C(=O)/C(=C\N2CCN(c3cccc(Cl)c3)CC2)SC1=S | 413% [fluorescence artefact?] (active)
45 | CCOC(=O)c1csc(NC(=O)c2ccc(S(=O)(=O)N3CCCC3)cc2)n1 | 108% (inactive)
46 | COc1ccc2c(c1)cc1n2CCN=C1NN | 90.7% (inactive)

Row | SMILES | coactivator binding (% of control)
47 | CCOc1ccc(CNC(=O)C2CCC(=O)N2C2CCCC2)cc1OC (configuration not stated) | 131% (inactive)
48 | CCn1c(COc2ccccc2)nnc1SCC(=O)Nc1ccc2c(c1)OCCO2 | 115% (inactive)
49 | N#CC(=C1SC=CS1)c1nc(-c2ccccc2)cs1 | 206% (active)
50 | N#C/C(=C1\CCCN1)c1nc(-c2ccccc2)cs1 | 116% (inactive)
51 | CCCCC(C(=O)OCC(=O)c1ccc(OC)cc1)N1C(=O)c2ccccc2C1=O (configuration not stated) | 97.8% (inactive)
52 | CCOc1cccc(NC(=O)Cn2nc(-c3ccc4c(c3)OCCO4)ccc2=O)c1 | 214% (active)
53 | CC1CCC(NC(=O)c2ccc(N3CCCC3=O)cc2)CC1 (configuration not stated) | 143% (inactive)
54 | CC(C)C(OC(=O)c1cccs1)C(=O)NC1CCCCC1 (configuration not stated) | 115% (inactive)
55 | CC(=O)Nc1ccc(S(=O)(=O)NCCc2ccccc2)cc1 | 98.9% (inactive)
56 | COc1ccc(-n2ncc3c(N4CCCc5ccccc54)ncnc32)cc1 | 97.2% (inactive)
57 | Cc1ccc(-c2csc(SCC(=O)Nc3cc(C)on3)n2)cc1 | 98.5% (inactive)
58 | CC(=O)Oc1ccc(NC(=O)CCC2CCCCC2)c(C(=O)O)c1 | 105% (inactive)
59 | CCOC(=O)c1cnc(-n2nc(C)cc2C)nc1Nc1cccc(C(C)=O)c1 | 868% [fluorescence artefact?] (active)
60 | COc1ccc(CCNC(=O)CN(c2ccccc2)S(C)(=O)=O)cc1OC | 76.4% (inactive)
61 | COc1cccc(NC(=O)Cc2ccc(C)cc2)c1 | 96.3% (inactive)
62 | COc1ccc(N2CCN(C(=O)CSc3nc4cc(OC)c(OC)cc4cc3C#N)CC2)cc1 | 101% (inactive)
63 | CCOC(=O)NC(C(F)(F)F)(C(F)(F)F)P(=O)(c1ccccc1)c1ccccc1 | 95.9% (inactive)
64 | COc1ccc(CCn2c(=N)c(C(=O)NCc3ccco3)cc3c(=O)n4cccc(C)c4nc32)cc1 | 92.3% (inactive)
65 | COC(=O)COc1ccc(S(=O)(=O)N2CCOCC2)cc1 | 108% (inactive)
66 | CCCn1c(SCC(=O)Nc2cccc(C(=O)OCC)c2)nnc1-c1ccoc1C | 97.2% (inactive)
67 | COCCn1c(C)cc(C(=O)CSc2ncnc3sc4c(c23)CCC4)c1C | 409% [fluorescence artefact?] (active)
68 | CCOC(=O)c1c(C)oc2cc(Br)c(OCC(N)=O)cc12 | 156% (inactive)
69 | CCc1nc(N2CCN(c3nc(C)cc(C)n3)CC2)c2oc3ccccc3c2n1 | 155% (inactive)

Row | SMILES | coactivator binding (% of control)
70 | CC(Oc1ccc(Cl)cc1)C(=O)Nc1ncccn1 (configuration not stated) | 220% (active)
71 | CCCOc1ccc(N2C(=O)CC(N(CCc3ccc(S(N)(=O)=O)cc3)C(C)=O)C2=O)cc1 (configuration not stated) | 126% (inactive)
72 | COc1ccc(CC(=O)Nc2ccc(-c3nnc(-c4ccc(C)cc4)o3)cc2)cc1 | 359% [fluorescence artefact?] (active)
73 | CCOc1ccccc1C1C(C(=O)OC)=CN(C)C=C1C(=O)OC | 93.7% (inactive)
74 | O=C(NCc1ccco1)c1cccn2c(=O)c3cc(Br)ccc3nc12 | 232% [fluorescence artefact?] (active)
75 | Cc1nc(SCC(=O)Nc2cc(C)on2)c2c3c(sc2n1)CCCC3 | 128% (inactive)
76 | Fc1ccc(-c2ccc(-c3nn4c(-c5ccco5)nnc4s3)o2)cc1 | 84.9% (inactive)
77 | C/C(=N\NS(=O)(=O)c1ccc(Br)cc1)c1cccs1 | 101% (inactive)
78 | COCCn1c(SCc2nc3cc(OC)c(OC)cc3c(=O)[nH]2)nnc1-c1ccncc1 | 112% (inactive)
79 | C=CCn1c(SCc2c(C)noc2C)nc2sc3c(c2c1=O)CCC(C)C3 (configuration not stated) | 93.6% (inactive)
80 | Cn1c(SCC(=O)N2CCCc3ccccc32)nc2ccccc2c1=O | 84.1% (inactive)
81 | COC(=O)c1ccccc1NC(=O)Cc1ccccc1OC | 120% (inactive)
82 | CCCCCN1CC(O)=C(c2ccccc2)C1=N | 30.5% (inactive)
83 | CN(C)c1ccc(CNC2C3CC4CC(C3)CC2C4)cc1 (configuration not stated) | 105% (inactive)
84 | Cn1c(C(=O)NCCc2ccsc2)cc2c(=O)n(C)c3ccccc3c21 | 278% (active)
85 | COc1ccc(OC(C)C(=O)Nc2cccnc2)cc1 (configuration not stated) | 102% (inactive)
86 | CCOc1ccc(NC(=O)C2CCCN(C(=O)Nc3ccccc3)C2)cc1 (configuration not stated) | 106% (inactive)
87 | CCOC(=O)c1cnc(-n2nc(C)cc2C)nc1-n1nc(C)cc1C | 116% (inactive)
88 | CCOc1ccc(NC(=O)Nc2cc(C)on2)cc1 | 107% (inactive)
89 | Fc1ccc(-c2nnc3sc(-c4ccc5c(c4)OCO5)nn23)cc1 | 258% (active)
90 | Cc1ccc(C)c(N2C(=O)CS/C2=N\NC(=O)c2ccccc2Cl)c1 | 102% (inactive)
91 | O=C(Nc1nc2ccc(S(=O)(=O)N3CCCC3)cc2s1)C1CCCO1 (configuration not stated) | 103% (inactive)
92 | CCCCc1nc(NCCN)c(C#N)c2c1CSC(C)(C)C2 | 85.4% (inactive)
